Assay outcomes deposited in PubChem BioAssay by several laboratories.
The list is not random: actives were taken first. Their share in the collection is about 2.7%.
Shn3 3UTR inh – reduction of Shn3 3'UTR firefly luciferase signal, primary screen, Schnurri-3 inhibitor project, cell-based, Clone20 osteoblasts, set 2; Clone20 osteoblast Shn3 3'UTR firefly luciferase, 24 h; inhibition, % at 12.5 µM; AID 588674, 2011; hit rate 0.52% among 360,000;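 active = mean inhibition of at least 75% with every replicate also reaching 75%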
HIF-2a inh – HIF-2a reporter inhibitors, primary screen, luminescence, 786-0 RCC cells | 786-0 RCC cells HIF-2a reporter, luciferase luminescence, overnight | inhibition, % at 18.8 µM | hit rate 0.72% among 360,000 | AID 624352, 2012;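 active = inhibition of the luminescence signal of 40% or more relative to plate controls, in a single-dose primary screen at 18.75 µM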
TRPM1 prom inh – inhibitors of MITF-dependent TRPM1 promoter reporter, primary screen, cell-based, SK-MEL-5, single point, luciferase | hit rate 0.83% among 330,000 | SK-MEL-5 TRPM1 promoter luciferase, 24 h | inhibition, % at 12.5 µM;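 active = mean inhibition across replicates of 60% or more, whatever share of single replicates reaches that level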
KKLEB tox – cytotoxicity in KKLEB CF airway cells, primary screen, cytotoxicity control for CF NF-kB inhibitor project, cell-based, uHTS, fluorescence assay plates. KKLEB CF airway cells viability, ATPlite luminescence, overnight; hits give low values; cells stimulated with P. aeruginosa culture filtrate. activity change (cytotoxicity), % at 5 µM. hit rate 0.36% among 360,000. AID 602141, 2011;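 active = corrected activity change at or below -50% at 5 µM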
Peg3 promoter – Peg3 promoter-driven luciferase inhibitors, primary screen, cell-based, HeLa, luciferase luminescence. hit rate 1.7% among 360,000. AID 588405, 2011. HeLa PEG-Prom luciferase reporter, overnight. inhibition, % at 20 µM;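 active = inhibition of at least 50% at 20 µM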
CF NFkB block – inhibitors of PAF-induced NF-kB signaling, primary screen, cell-based, GFP fluorescence, uHTS; hit rate 0.86% among 360,000; inhibition, % at 5 µM; KKLEB NF-kB-GFP reporter, GFP fluorescence overnight;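 active = at least 50% inhibition at 5 µM, scaled per plate between neutral and stimulator controls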;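 also: PAF is a Pseudomonas aeruginosa culture filtrate used as stimulus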
CF NFkB conf – inhibitors of PAF-induced NF-kB signaling, retest, confirmation, cell-based, GFP fluorescence, single concentration | shares compounds with CF NFkB block | KKLEB CF airway cells, overnight | inhibition, % at 5 µM | hit rate 64% among 1,300; in the data active = inhibition above about 40%;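 also: stimulus PAF is a Pseudomonas aeruginosa filtrate and not platelet activating factor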
A number is an active result; – = inactive; · = no result shown.

SMILES	Shn3 3UTR inh	HIF-2a inh	TRPM1 prom inh	KKLEB tox	Peg3 promoter	CF NFkB block	CF NFkB conf
Fc1cccc(Cc2c(C3CCCCC3)nc3c4ccccc4ccn23)c1	·	–	·	·	·	·	·
Nc1c(C(=O)Nc2ccccc2)sc2nc3c(c(-c4ccco4)c12)CCCC3	–	–	–	–	–	51	–
Cc1c(Cl)cccc1NC(=O)COC(=O)c1c2c(nc3ccccc13)CCN(Cc1ccccc1)C2	–	–	–	–	60	62	76
Cc1ccc(-c2cnc(-c3ccncc3)o2)cc1	–	–	–	–	–	–	·
CN1CCN(c2ncnc3scc(-c4ccccc4Cl)c23)CC1	–	–	–	–	–	71	74
CNc1nc(N/N=C/c2cc([N+](=O)[O-])ccc2F)nc(Nc2ccccc2)n1	–	–	–	–	–	–	·
CCOC(=O)[C@]12CCC=C1N(Cc1cccc3ccccc13)C(=O)[C@H](CC(=O)NCCCN1CCCC1=O)C2	·	–	·	·	·	·	·
Cc1ccc(F)c([C@H]2C3C=CCC(c4ccccc4)C3C(=O)N2Cc2ccccc2)c1 (stereo partly specified)	–	–	–	–	–	63	–
O=[N+]([O-])c1cc([N+](=O)[O-])c2oc(-c3ccccc3)c(Br)c2c1O	–	–	–	–	–	50	87
CN1CCN(c2ccc([N+](=O)[O-])cc2C(=O)N2CCOCC2)CC1	–	–	–	–	–	–	·
CC1CCc2sc3ncnc(N4CCOCC4)c3c2C1 (stereo unspecified)	–	–	–	–	–	51	57
Nc1ncnc2c1ncn2[C@@H]1O[C@H](CO)C[C@H]1O	–	–	–	–	–	–	·
CN1CC(O)(C(O)C(O)C(O)CO)SC1=S (stereo unspecified)	–	–	·	–	–	–	·
O=[N+]([O-])c1ccc2ncnc(Nc3ccc4c(c3)OCCO4)c2c1	–	–	–	–	–	65	–
C=C1CCC[C@]2(C)C[C@H]3OC(=O)C(CN(Cc4ccc(OC)c(OC)c4)CC(C)O)[C@H]3CC12 (stereo partly specified)	–	–	–	–	–	56	47
CO[C@@H]1CN(C)C(=O)c2cc(NC(=O)NC3CCCCC3)ccc2OC[C@@H](C)N(CCc2ccccc2)C[C@@H]1C	·	–	·	·	·	·	·
O=CNc1cc(-c2ccoc2)cn2c(-c3ccc(F)cc3)cnc12	–	–	·	–	–	–	·
COc1ccc(CN(C(=O)CSc2nnc(-c3c[nH]c4ccccc34)o2)c2ccc(F)cc2)cc1OC	–	–	–	–	107	63	68
OCC1CCCN(c2ncnc3scc(-c4ccccc4)c23)C1 (stereo unspecified)	–	–	–	–	–	50	40
Cc1ccc(Cl)cc1-c1cc(C(=O)N2CCc3ccccc3C2)[nH]n1	–	–	·	–	–	–	·
CC(=NCc1ccccc1)c1ccc(O)cc1O	–	–	·	–	–	–	·
c1cc(-c2cnc3cccnn23)c2cccnc2c1	–	–	·	–	–	75	51
COc1cc2oc(=O)cc(-c3ccc(-c4ccc(N(C)C)cc4)cc3)c2c(OC)c1OC	–	–	–	–	–	52	66
Cc1ccc2c(c1)C(=O)C(=O)N2Cc1ccc(C(F)(F)F)cc1	–	–	–	–	–	55	72
CCOC(=O)[C@]12CCCC=C1N(Cc1ccco1)C(=O)[C@H](CC(=O)NCc1cccs1)C2	·	–	·	·	·	·	·
SMILES	Shn3 3UTR inh	HIF-2a inh	TRPM1 prom inh	KKLEB tox	Peg3 promoter	CF NFkB block	CF NFkB conf
Nc1ccc(O)c(-c2nc3ccccc3s2)c1	–	–	–	–	–	–	·
CC(C)N(C(=O)[C@H]1C[C@H](CC(=O)NCc2cccc(C(F)(F)F)c2)C(=O)N2CCc3c([nH]c4ccc(Cl)cc34)[C@]12C)C(C)C	–	–	–	–	59.1	60.0	–
COC(=O)c1c(N)[nH]c(C(=O)c2ccccc2)c1-c1ccc(Br)cc1	·	–	·	·	·	·	·
Cc1ccc(Cc2c(-c3ccco3)nc3c(C)cc(Br)cn23)cc1	–	–	·	–	–	51.3	–
Cc1nn(-c2cccc(Cl)c2)c2nc(C(F)(F)F)[nH]c(=O)c12	–	–	–	–	–	54	44
COc1cccc(CNc2nc3cc(-c4ccccc4C)sc3c(=O)n2C)c1OC	–	–	·	–	–	–	·
Nc1ccc2c(c1)[nH]c(=O)c1cc(N)ccc12	–	–	·	–	–	–	·
CC(=O)C1CCC2C3C=CC4=CC(=O)CCC4(C)C3CCC12C (stereo unspecified)	–	–	·	–	–	–	·
COCCNc1nc(Oc2cncc(Cl)c2)c2sccc2n1	–	–	·	–	–	62	78
O=C(c1[nH]c(C(F)(F)F)nc1-c1ccccc1)N1CCN(c2c(Cl)cncc2Cl)CC1	–	–	·	–	–	64	57
COc1ccccc1-c1csc2ncnc(Sc3nnnn3C)c12	–	–	–	–	–	–	·
CC1CC2(CC(CN(C3CCCCC3)C3CCCCC3)OC2=O)C(=O)O1 (stereo unspecified)	–	–	·	–	–	–	·
NC(c1csc(NC(=O)Nc2cccc(Cl)c2)n1)c1ccccc1Cl (stereo unspecified)	–	–	·	–	100	91	77
CC(C)c1nc(Cl)c(C#N)c2c1CCCC2	–	–	–	–	–	55	77
Clc1cccc(Cc2c(-c3ccco3)nc3ccc(Br)cn23)c1	–	–	·	–	–	–	·
Cc1cccc(NC(=O)c2nc[nH]c2C(=O)N[C@H](C)CO)c1	–	–	·	–	–	–	·
COc1cccc(CNC(=O)[C@@H]2CCCN2C(=O)[C@H]2CCCCN2C(=O)c2cccs2)c1	·	–	·	·	·	·	·
COc1ccc(CNCCc2ccccc2)cc1OCC(N)=O	–	–	–	–	–	–	·
Cc1ccc(NC(=O)Nc2nnc(-c3ccncc3)s2)cc1C	–	–	–	–	–	90	77
Cc1ccnc(Nc2nc(-c3sc(C)nc3C)cs2)c1	–	–	–	–	–	55.2	91.2
